Experimental data taken from PubChem BioAssay (EPA / NIEHS).
Calls of active or inactive are those of the source. The calls were made as follows: active = hit-call score of the fitted dose curve at least 0.9, where 1 is the maximum; inactive = score below 0.9.

Tests used:
[1] = APR_HepG2_P-H2AX_72hr: Apredica 72-hour HepG2 Assay for H2AX Phosphorylation (AID 2282916); settings: imaging, actives raise or lower the signal;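 also: phospho-histone H2A.x immunostain intensity per cell marking DNA damage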
Method in brief: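 Human hepatoma HepG2 cells are dosed across ten concentrations (0.39 to 200 uM, 0.5% v/v DMSO) and incubated 72 hr. Phospho-histone H2A.x is then detected by antibody staining alongside c-Jun and Hoechst, and quantified by automated fluorescence imaging.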

[2] = APR_HepG2_MitoMembPot_72hr: Apredica 72-hour HepG2 Assay for Mitochondrial Membrane Potential (AID 2282917); settings: imaging, actives raise or lower the signal
Method in brief: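 HepG2 cells exposed 72 h to compounds at 0.39–200 uM (0.5% v/v DMSO, duplicates); MitoTracker Red CMXRos 250 nM loaded 30 min before 3.7% formaldehyde fixation, imaged by HCS fluorescence. Bidirectional fit versus DMSO.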

[3] = APR_HepG2_MitoticArrest_72hr: Apredica 72-hour HepG2 Assay for Mitotic Arrest (AID 2282918); settings: high-content imaging, actives raise or lower the signal
Method in brief: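 Read-out is phospho-histone H3 immunofluorescence with Hoechst nuclear segmentation, imaged at 20x. Human HepG2 liver cells received ten concentrations (0.39–200 uM, final DMSO 0.5% v/v) for 72 hr before fixation. Gain or loss of signal was fitted relative to DMSO.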

[4] = APR_HepG2_MicrotubuleCSK_72hr: Apredica 72-hour HepG2 Assay for Microtubule CSK Stabilty (AID 2282919); settings: HepG2 microtubule cytoskeleton, high-content imaging, actives raise or lower the signal
Method in brief: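 Ten-point dosing (0.39–200 uM, 0.5% DMSO) of HepG2 for 72 hr, with taxol as the cytoskeletal positive control. The cells were formaldehyde-fixed and then stained with alpha-tubulin/Cy5 and Hoechst. Imaging at 20x used a −2 um Z offset for tubulin.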

[5] = APR_HepG2_P-H2AX_24hr: Apredica 24-hour HepG2 Assay for H2AX Phosphorylation (AID 2282920); settings: high-content imaging, actives raise or lower the signal
Method in brief: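 HepG2, 24 hr, cpd 0.39–200 uM (10 conc, duplicate), DMSO 0.5% v/v final. Fix 3.7% formaldehyde, Triton X-100 permeabilize, anti-phospho-H2A.x 1:200 + Hoechst 2 ug/mL. Imaged, bidirectional fit vs DMSO.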

[6] = APR_HepG2_StressKinase_72hr: Apredica 72-hour HepG2 Assay for Stress Kinase (AID 2282921); settings: HepG2 stress kinase (phospho-c-Jun) imaging, actives raise or lower the signal
Method in brief: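 After a 72 h compound treatment spanning 0.39 to 200 uM, formaldehyde-fixed cells are labelled for phosphorylated c-Jun and nuclei, imaged by automated fluorescence microscopy, and activity is fitted in both directions relative to DMSO controls.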

[7] = APR_HepG2_StressKinase_24hr: Apredica 24-hour HepG2 Assay for Stress Kinase (AID 2282922); settings: HepG2 stress kinase (phospho-c-Jun) imaging, actives raise or lower the signal
Method in brief: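 After 24 hr compound treatment (up to 200 uM, final DMSO 0.5% v/v), HepG2 cells are fixed and multiplex-labeled; phospho-c-Jun intensity is captured by high-content fluorescence imaging and analyzed relative to DMSO.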

[8] = APR_HepG2_p53Act_72hr: Apredica 72-hour HepG2 Assay for p53 Activation (AID 2282923); settings: high-content imaging, actives raise or lower the signal;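 also: average cellular p53 protein immunofluorescence intensity in HepG2 cells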
Method in brief: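 Imaging-based endpoint: after 72 hr compound exposure (up to 200 uM, 0.5% DMSO), fixed and permeabilized monolayers were labelled with anti-p53 antibody and imaged; signal change in either direction was fitted relative to DMSO controls.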

[9] = APR_HepG2_MitoMass_72hr: Apredica 72-hour HepG2 Assay for Mitochondrial Mass (AID 2282924); settings: high-content imaging, actives raise or lower the signal;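 also: MitoTracker Red CMXRos stain intensity per cell imaged as mitochondrial mass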
Method in brief: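 Steps: treat HepG2 72 hr (0.39–200 uM, duplicate wells); load MitoTracker Red CMXRos, 250 nM, 30 min; fix with 3.7% formaldehyde, permeabilise with 0.5% Triton X-100; capture images, nuclei via Hoechst 33342; fit bidirectionally against DMSO.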

[10] = APR_HepG2_NuclearSize_72hr: Apredica 72-hour HepG2 Assay for Nuclear Size (AID 2282925); settings: high-content imaging, actives raise or lower the signal
Method in brief: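 Compounds (0.39–200 uM, final DMSO 0.5%) were applied to HepG2 for 72 hr. Cells were then formaldehyde-fixed, permeabilized and labelled with Hoechst 33342. Nuclear diameter was quantified from six images per well.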

Measured: AC50

COC(=O)CC(=O)OC
inactive: all assays above

COC(=O)c1c(Cl)c(Cl)c(C(=O)OC)c(Cl)c1Cl
inactive: all assays above

CC(C)CCCCCCCOC(=O)CCCCC(=O)OCCCCCCCC(C)C
inactive: all assays above

Cc1ccc(O)cc1
inactive: all assays above

CC(C)=CCC/C(C)=C\CO
active: [9] 94.5 µM
inactive: all other assays above

C=CCCCCCCCCC(=O)O
inactive: all assays above

Cn1c(=O)c2c(ncn2C)n(C)c1=O
inactive: all assays above

CC(C)=CCCC(C)=CC=O
inactive: all assays above

Cc1[nH]cnc1C[C@H]1CCc2c(C)c3ccccc3n2C1=O
inactive: [2] | [4] | [10]
active: [1] 89 µM | [3] 98.8 µM | [6] 65 µM | [7] 100 µM | [8] 95 µM | [9] 24.4 µM

CC(C)c1cccc(C(C)C)c1N1C(=O)c2ccc(O)cc2C1=O
inactive: [2] | [9] | [10]
active: [1] 6.16 µM | [3] 6.04 µM | [4] 14.8 µM | [5] 44 µM | [6] 6.1 µM | [7] 8.52 µM | [8] 3.01 µM

C=CC(=C)CCC=C(C)C
inactive: all assays above

COC(=O)c1ccccc1O
inactive: all assays above

Cc1ccc(S(=O)(=O)O)cc1C
active: [9] 0.0391 µM
inactive: all other assays above

CC(C)CCCCCCOC(=O)c1ccc(C(=O)OCCCCCCC(C)C)c(C(=O)OCCCCCCC(C)C)c1
not listed: [5]
inactive: all other assays above

COCCOCCOCCOC
inactive: all assays above

COc1ccc(-n2nc(C(F)F)cc2-c2ccc(S(C)=O)cc2)cc1 (stereo not drawn)
active: [9] 36.8 µM
inactive: all other assays above

CCCC(=O)OCC
inactive: all assays above

Nc1nc2ncc(CNc3ccc(C(=O)N[C@@H](CCC(=O)O)C(=O)O)cc3)nc2c(=O)[nH]1
inactive: all assays above

Fc1ccccc1[C@@H](F)COC1CCC(Nc2ncnc3[nH]ncc23)CC1 (stereo partly drawn)
active: [1] 51.3 µM | [3] 60 µM | [4] 81.2 µM | [5] 74.9 µM | [8] 55.6 µM
inactive: all other assays above

CC(C)CC(C)(O)C#CC(C)(O)CC(C)C (stereo not drawn)
inactive: all assays above
